According to PubChem BioAssay (NCI):
The panel holds about 83,000 compounds, 20% with a hit somewhere; the sample as a whole holds those more often.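 Method: cells in 96-well plates; compound added at one concentration; 48 h incubation; percent growth measured; values under 10 scored active.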 Active and inactive are the calls of the source.

What was measured:
Assay in all cases: NCI-60 one-dose screen, 48 h (100 = growth as untreated, 0 = no growth, -100 = all killed)
HT29 colon = conditions: 10 µM unless noted
SNB-75 CNS = conditions: 10 µM unless noted
SNB-19 CNS = conditions: 10 µM unless noted
U251 CNS = conditions: 10 µM unless noted
PC-3 prostate = conditions: 10 µM unless noted
UACC-62 melanoma = conditions: 10 µM unless noted
LOX IMVI melanoma = conditions: 10 µM unless noted
SK-MEL-28 melanoma = conditions: 10 µM
SK-MEL-2 melanoma = conditions: 10 µM unless noted

Measured: growth

O=C(Nc1ccc(I)cc1F)c1cc(Br)ccc1O
active: SNB-75 CNS -26.1% | U251 CNS -14.5% | PC-3 prostate 7.44% | UACC-62 melanoma -19.2% | LOX IMVI melanoma 6.07% | SK-MEL-28 melanoma -3.35% | SK-MEL-2 melanoma -26.5%
inactive: HT29 colon 30.4% | SNB-19 CNS 19%

O=c1oc2ccc(F)cc2c(=O)n1-c1ccc(F)cc1F
active: SNB-75 CNS 2.33% | UACC-62 melanoma 3.17% | SK-MEL-2 melanoma -11.8%
inactive: HT29 colon 97.1% | SNB-19 CNS 38.1% | U251 CNS 13.6% | PC-3 prostate 16.1% | LOX IMVI melanoma 14.2% | SK-MEL-28 melanoma 23%

O=C(CCc1nnc2sc(-c3ccc(Cl)cc3Cl)nn12)c1nc2ncccc2[nH]1
active: HT29 colon -13% | U251 CNS -74.2% | PC-3 prostate -38.6% | UACC-62 melanoma -36.6% | LOX IMVI melanoma -88.3% | SK-MEL-28 melanoma -9.94% | SK-MEL-2 melanoma -11.5%
inactive: SNB-75 CNS 35.3% | SNB-19 CNS 26.9%

Brc1ccc(Oc2ccc(Nc3ncnc4onc(-c5ccccc5)c34)cc2)cc1
inactive: HT29 colon 95.5% | SNB-75 CNS 86.7% | SNB-19 CNS 106% | U251 CNS 98.9% | PC-3 prostate 102% | UACC-62 melanoma 88.6% | LOX IMVI melanoma 94.5% | SK-MEL-28 melanoma 97.2% | SK-MEL-2 melanoma 110%

O=C(Nc1ccc(Br)cc1F)c1cc(Cl)ccc1O
inactive: HT29 colon 15.6% | SNB-19 CNS 14%
active: SNB-75 CNS -34.7% | U251 CNS -0.181% | PC-3 prostate -5.33% | UACC-62 melanoma -24.9% | LOX IMVI melanoma 1.68% | SK-MEL-28 melanoma -6.77% | SK-MEL-2 melanoma -25.8%

O=C(Nc1ccc(Cl)cc1F)c1cc(I)ccc1O
inactive: HT29 colon 103% | SNB-75 CNS 16.5% | SNB-19 CNS 18.9% | PC-3 prostate 44% | LOX IMVI melanoma 19% | SK-MEL-28 melanoma 18.5%
active: U251 CNS 9.91% | UACC-62 melanoma -1.26% | SK-MEL-2 melanoma -19.3%

O=c1oc2ccc(I)cc2c(=O)n1-c1ccc(I)cc1F
inactive: HT29 colon 28.3% | SNB-19 CNS 21.2%
active: SNB-75 CNS -22.6% | U251 CNS 1.81% | PC-3 prostate 3.97% | UACC-62 melanoma -28.6% | LOX IMVI melanoma 4.98% | SK-MEL-28 melanoma -4.19% | SK-MEL-2 melanoma -29.7%

O=c1oc2ccc(I)cc2c(=O)n1-c1ccc(Br)cc1F
active: SNB-75 CNS -18.9% | U251 CNS 0.297% | PC-3 prostate 1.7% | UACC-62 melanoma -14.7% | SK-MEL-28 melanoma 2.3% | SK-MEL-2 melanoma -27.7%
inactive: HT29 colon 50% | SNB-19 CNS 18.2% | LOX IMVI melanoma 11.2%

N#Cc1c(N)nc2c(c1N)C(c1ccc(F)cc1)c1ccc(N)cc1O2 (configuration not stated)
inactive: HT29 colon 112% | SNB-75 CNS 86.6% | SNB-19 CNS 127% | U251 CNS 102% | PC-3 prostate 106% | UACC-62 melanoma 111% | LOX IMVI melanoma 110% | SK-MEL-28 melanoma 109% | SK-MEL-2 melanoma 112%

COc1ccc(Cn2cc(Cn3cc(C=C4C(=O)NC(=O)NC4=O)c4ccccc43)nn2)cc1
inactive: HT29 colon 117% | SNB-75 CNS 78.1% | SNB-19 CNS 90.4% | U251 CNS 92.3% | PC-3 prostate 84.8% | UACC-62 melanoma 64.6% | LOX IMVI melanoma 79.4% | SK-MEL-28 melanoma 102% | SK-MEL-2 melanoma 85.8%

CCOC(=O)C1=C(C)N=c2s/c(=C\c3cc(Cl)ccc3O)c(=O)n2C1c1ccc(OC)cc1 (configuration not stated)
inactive: HT29 colon 72.9% | SNB-75 CNS 89% | SNB-19 CNS 99% | U251 CNS 85.4% | PC-3 prostate 85.2% | UACC-62 melanoma 94% | LOX IMVI melanoma 95.2% | SK-MEL-28 melanoma 106% | SK-MEL-2 melanoma 94.6%

O=C1c2ccc3c4c(ccc(c24)C(=O)N1CCCCO)C(=O)N(CCCCO)C3=O
inactive: HT29 colon 10.9% | SNB-75 CNS 54.2% | SNB-19 CNS 91.4% | U251 CNS 72.3% | PC-3 prostate 63% | UACC-62 melanoma 79.6% | LOX IMVI melanoma 59.9% | SK-MEL-28 melanoma 15.6% | SK-MEL-2 melanoma 58.1%

O=c1oc2ccc(-c3ccc(F)cc3F)cc2c(=O)n1-c1cccc(C(F)(F)F)c1
active: SNB-75 CNS -7.33% | U251 CNS 4.94% | PC-3 prostate 3.58% | UACC-62 melanoma 7.26% | SK-MEL-2 melanoma -15.9%
inactive: HT29 colon 31.3% | SNB-19 CNS 14.4% | LOX IMVI melanoma 25.7% | SK-MEL-28 melanoma 25%

O=Cc1c(OCc2cnnn2CC(=O)Nc2ccc(Br)cc2)ccc2ccccc12
inactive: HT29 colon 97.8% | SNB-75 CNS 72.6% | SNB-19 CNS 90.4% | U251 CNS 90.4% | PC-3 prostate 90.2% | UACC-62 melanoma 68.4% | LOX IMVI melanoma 79.5% | SK-MEL-28 melanoma 99.9% | SK-MEL-2 melanoma 102%

CC/C=C\C[C@H](O)C/C=C1/C(=O)C=C[C@@H]1C/C=C\CCCC(=O)OCCS(=O)(=O)c1ccccc1
active: LOX IMVI melanoma -34.1%
inactive: HT29 colon 45.1% | SNB-75 CNS 111% | SNB-19 CNS 56.2% | U251 CNS 16.3% | PC-3 prostate 63.4% | UACC-62 melanoma 16.1% | SK-MEL-28 melanoma 73.9% | SK-MEL-2 melanoma 72%

CCOC(=O)c1c2c(n3cccc(Cl)c13)C(=O)c1ncccc1C2=O
inactive: HT29 colon 69.3% | SNB-75 CNS 78.2% | SNB-19 CNS 45.9% | U251 CNS 36% | PC-3 prostate 53% | UACC-62 melanoma 55.9% | LOX IMVI melanoma 27.3% | SK-MEL-28 melanoma 87.5% | SK-MEL-2 melanoma 103%

COc1cc(/C=C2\CN(C)C/C(=C\c3cc(CN4CCCC4)c(O)c(OC)c3)C2=O)cc(CN2CCCC2)c1O
inactive: HT29 colon 25.6% | SNB-75 CNS 75.3% | SNB-19 CNS 74.7% | U251 CNS 25.8% | PC-3 prostate 76.8% | UACC-62 melanoma 81.7% | LOX IMVI melanoma 26.3% | SK-MEL-28 melanoma 90.7% | SK-MEL-2 melanoma 92.1%

CCOC(=O)c1cc2c(n1Cc1ccccc1OC)-c1oncc1CCC2
inactive: HT29 colon 10.1% | SNB-19 CNS 59.6% | U251 CNS 36.7% | PC-3 prostate 30.8% | UACC-62 melanoma 26.5% | LOX IMVI melanoma 45.5% | SK-MEL-28 melanoma 44.8% | SK-MEL-2 melanoma 27.5%
active: SNB-75 CNS -2.26%

Cc1ccc(C(=O)c2oc3ccc4c(C)cc(=O)oc4c3c2C)cc1
active: PC-3 prostate 7.34%
inactive: HT29 colon 14.3% | SNB-75 CNS 67.8% | SNB-19 CNS 41.4% | U251 CNS 18.6% | UACC-62 melanoma 29.4% | LOX IMVI melanoma 33.2% | SK-MEL-28 melanoma 51.4% | SK-MEL-2 melanoma 32.1%

O=C(Nc1ccc(Br)cc1F)c1cc(F)ccc1O
active: SNB-75 CNS -16.8% | U251 CNS 3.38% | PC-3 prostate 2.45% | UACC-62 melanoma -16.4% | LOX IMVI melanoma 9.8% | SK-MEL-28 melanoma 6.8% | SK-MEL-2 melanoma -29.2%
inactive: HT29 colon 18% | SNB-19 CNS 19.3%

COc1cc(C2C(C#N)=C(N)OC3=C2C(=O)c2ccccc2C3=O)cc(OC)c1OC (configuration not stated)
active: SNB-75 CNS 7.57% | SK-MEL-2 melanoma -2.31%
inactive: HT29 colon 106% | SNB-19 CNS 34.2% | U251 CNS 17.9% | PC-3 prostate 19% | UACC-62 melanoma 25.9% | LOX IMVI melanoma 27.4% | SK-MEL-28 melanoma 58.1%

CC(C)CCOc1ccc(-c2n[nH]c(C(F)(F)F)c2-c2cncc(C#N)c2)c(O)c1
inactive: HT29 colon 48.9% | SNB-75 CNS 30.1% | SNB-19 CNS 13.1% | UACC-62 melanoma 17.5% | SK-MEL-28 melanoma 33.7%
active: U251 CNS 2.85% | PC-3 prostate 1.74% | LOX IMVI melanoma 5.15% | SK-MEL-2 melanoma -13.8%

COc1ccc(-c2c(-c3ccc(OC)c(O)c3)cnc3ncnn23)cc1
inactive: HT29 colon 108% | SNB-75 CNS 99.6% | SNB-19 CNS 102% | U251 CNS 102% | PC-3 prostate 105% | UACC-62 melanoma 99% | LOX IMVI melanoma 99.8% | SK-MEL-28 melanoma 114% | SK-MEL-2 melanoma 107%

N[C@@H](CC/[N+]([O-])=N/O)C(=O)O
inactive: HT29 colon 99.8% | SNB-75 CNS 113% | SNB-19 CNS 97.8% | U251 CNS 94.9% | PC-3 prostate 102% | UACC-62 melanoma 98.4% | LOX IMVI melanoma 104% | SK-MEL-28 melanoma 106% | SK-MEL-2 melanoma 107%

O=C(Nc1ccc(I)cc1F)c1cc(Cl)ccc1O
active: SNB-75 CNS -24.3% | U251 CNS 0.895% | PC-3 prostate 3.02% | UACC-62 melanoma -18.8% | LOX IMVI melanoma 0.0612% | SK-MEL-28 melanoma -4.2% | SK-MEL-2 melanoma -30.8%
inactive: HT29 colon 33.5% | SNB-19 CNS 18.6%

O=C1c2cc(I)ccc2Oc2cc([N+](=O)[O-])ccc2N1c1ccc(Cl)cc1F
inactive: HT29 colon 83.9% | SNB-75 CNS 75.4% | SNB-19 CNS 90.5% | U251 CNS 79.3% | PC-3 prostate 78.7% | UACC-62 melanoma 76.8% | LOX IMVI melanoma 86.7% | SK-MEL-28 melanoma 97.3% | SK-MEL-2 melanoma 85.4%

COc1ccc(S(=O)(=O)N(Cc2ccc3c(n2)C=CC(C)(C)O3)C2CCC2)cc1OC
active: HT29 colon 3.8% | SNB-75 CNS -12.5% | SNB-19 CNS 8.75% | U251 CNS 0.365% | PC-3 prostate -3.05% | UACC-62 melanoma -14.7% | LOX IMVI melanoma -40.6% | SK-MEL-28 melanoma -18.8% | SK-MEL-2 melanoma -37.5%

O=c1oc2ccc(Br)cc2c(=O)n1-c1ccc(I)cc1F
active: SNB-75 CNS -20.8% | U251 CNS 0.947% | PC-3 prostate -0.134% | UACC-62 melanoma -19.7% | LOX IMVI melanoma 6% | SK-MEL-28 melanoma -2% | SK-MEL-2 melanoma -32.6%
inactive: HT29 colon 40.1% | SNB-19 CNS 18.4%
